Test results: the OligoGym collection

The sequences below were run against HPD (assay: pooled miR-30 sensor sort-seq; sequence = guide strand). Conditions: shRNA.
Also: reference of the scale not given here.

Sequence | sensor-assay potency score (higher = more potent)
AACTTGTCTTGCTCTACCCAGG | -0.858
TTTGGTGAAGATCTGCAGGAGG | -0.36
TGCTGCAGTAGAATGACGCGGC | -0.159
TTATAGTCCACATATTCCTGGA | 0.144
ATGACTTCCAGGAAGAGCGTGG | -0.0981
AAACTTGTCTTGCTCTACCCAG | -0.591
TACATGGCTGACCACCTCCCGG | -1.66

These sequences were tested against HS3ST2 in the same assay as above. Conditions: shRNA.

Sequence | sensor-assay potency score (higher = more potent)
TTGATTTGCCCAAGCATCGAGG | -0.341
TAACAGCAGAATTATGTGCTTT | -0.0537
TTGAGTGACAAAGTAGCTGGGC | 0.674
TTGCTTGAACAGACTGATGAAA | -0.965
ATAATATCTATCATCATTGGAA | -0.218
ATCGCTTATAATATCTATCATC | -1.47
TTATTTCACATGGACAAGCATG | -1.23
TTGTCCGTGATGAATCTCTTAA | -1.07
TTCTTGGAGAGTGTCTGCGTGT | -0.361
TCTTGAGTGACAAAGTAGCTGG | -0.586
TAACACAGGTAAGTGCAGGAGA | -0.326

Each sequence was assayed against HS3ST4 in the same assay as above. Conditions: shRNA.

Sequence | sensor-assay potency score (higher = more potent)
TTCTTTGACAGTGTCTGCGTGT | 0.364
TAAAACATCAAGTTGAAGGGTT | 0.47
TTTTACTAGAACAATTCCTGGT | 0.147
TTTACTAGAACAATTCCTGGTT | 0.821
TTTCTTTGACAGTGTCTGCGTG | -0.405
TTCTGTACCACTCCAACCCCTT | -0.516
TTGACAACTATTTATCCTCTGT | 0.841
TTTGTTGAAATAGAAATGCTTC | -0.152
TTTGTCACAAAGTAACTTGGAG | -0.0205
TTTGAGGCCTAGAAAATCCTGT | 0.0519
TGAGCCGTGATCATCTCGCTGG | -0.131
TTGTCACAAAGTAACTTGGAGT | -0.395

These sequences were tested against HS6ST1 in the same assay as above. Conditions: shRNA.

Sequence | sensor-assay potency score (higher = more potent)
TAGTGTGATGCATCCACCCAGG | -0.887
TGATGTAGTAGAACTTCCTGGG | 0.812
TTTTTTTGTATGAATAACCAAA | -1.12
TACTTCTTCTCGTAGTGGGGGT | -0.105
TTGAACGTCCGCTCGAACAGGT | -0.0201
TTGGTGAGGGACACACTCCCGG | -0.875
TTGAGGTTGAACGTCCGCTCGA | -0.171
TAGTAGAACTTCCTGGGCGTGC | -0.463
TTGAGCTCCTCGATGCGCCGGA | 0.162
TAGCAGGTGCACTTCTTCTGGC | -0.598
